TROY signal inh = inhibitors of TROY-driven NF-kB signaling, primary screen, Q293 LMP1-TROYcd cells, NF-kB luciferase, uHTS. Q293 LMP1-TROYcd NF-kB luciferase reporter, 4 h. inhibition, % at 10 µM. 0.98% of 360,000 active;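 active means compounds whose plate-normalised and pattern-corrected inhibition of the luciferase reporter signal at the single screening dose is 50% or more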
TWEAK-Fn14 inh = inhibitors of TWEAK-Fn14 signaling, primary screen, luciferase reporter cells, uHTS; 2% of 360,000 active; inhibition, % at 10 µM; TWEAK-stimulated Fn14 reporter cells, luciferase luminescence, 8 h; AID 1159606, 2016; in the data active means inhibition above about 50%
EBV LMP1 NFkB = EBV LMP1-driven NF-kappaB luciferase reporter inhibitors, primary screen, cell-based, luminescence, single point. LMP1-induced NF-kappaB luciferase reporter cells. inhibition, % at 12.5 µM. 0.69% of 350,000 active. AID 504558, 2011; in the data active means inhibition above about 41%;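 further: 0% = neutral control wells and 100% = reference inhibitor control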
LGR2 inh = inhibitors of bursicon-induced LGR2 CRE-luciferase signal, primary screen, cell-based, HEK293, CRE-luciferase reporter, bursicon stimulation. Drosophila bursicon receptor LGR2 (rickets). bursicon-stimulated, 4 h. inhibition, % at 9.99 µM. 0.35% of 380,000 active;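 active means drop in luminescence signal, shown as inhibition above about 50% in the replicate tests, limit read from the data, passing the limit was not always enough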;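 further: agonist challenge used bursicon conditioned medium at about half maximal strength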
HSF1 inhib = HSF1 inhibitors in luciferase reporter cells, primary screen, cell-based, NIH3T3, luminescence; NIH3T3-HGL HSE-luciferase, MG132-induced, luminescence 8 h; hits give low values; 0.77% of 300,000 active; AID 2098, 2009; activity change, negative = inhibition, % at 7.5 µM (by protocol);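 active means more than half of replicate wells show activity change below -50%, luminescence cut by over half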;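 further: luciferase reports HSF-1 transcriptional activity via heat shock element; 0% = median of DMSO wells and -100% = zero luminescence signal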
HSF-1 act = HSF-1 activators, primary screen, NIH3T3-HGL cells, MG132 stress, luminescence, single point | NIH3T3-HGL HSF-1 luciferase reporter, 8 h; 100% = twice DMSO control signal | activation, % at 9 µM | 1.7% of 300,000 active | AID 504408, 2011;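 active means mean replicate activation of at least 50% with a set share of replicates each reaching 50%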;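 further: 0% = median of the neutral control wells and 100% = twice that signal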
Starred values were filed as active, the others as inactive. A selection: hits, their analogues and other compounds. The true share with any hit is near 3.6%.

Cc1ccc(NC(=O)c2c(Cl)n(C)c3ccccc23)cc1 was read as TROY signal inh -92.9, TWEAK-Fn14 inh -17.7, EBV LMP1 NFkB -51.0, HSF1 inhib 42.4 and HSF-1 act 71.7*.
Screening O=C(CSc1ccc(-c2ccccn2)nn1)c1ccc(F)cc1 returned TROY signal inh -10.6, TWEAK-Fn14 inh 81.8*, EBV LMP1 NFkB 6.9, LGR2 inh -8.5, HSF1 inhib 14.5 and HSF-1 act 17.0.
Screening CO[C@H]1CN(C)C(=O)c2ccc(NS(C)(=O)=O)cc2OC[C@@H](C)N(C(=O)C2CCCCC2)C[C@@H]1C returned LGR2 inh -4.2.
`CC(C)N(C(C)C)S(=O)(=O)c1ccc(N2CCc3ccccc3C2)nc1` gave TROY signal inh 49.4, TWEAK-Fn14 inh 58.0*, EBV LMP1 NFkB -44.3, LGR2 inh 13.6, HSF1 inhib 67.3 and HSF-1 act 130.4*.
For Cc1nn(Cc2c(F)c(F)c(F)c(F)c2F)c(C)c1NC(=O)c1nn(C)cc1[N+](=O)[O-] the results were TROY signal inh 12.3, TWEAK-Fn14 inh -4.5, EBV LMP1 NFkB 1.5, HSF1 inhib -0.7 and HSF-1 act -4.8.
Screening Cc1ccc2c(c1)N(CC(=O)N1CCCC1)C(=O)c1cccnc1O2 returned TROY signal inh -13.2, TWEAK-Fn14 inh 6.6, EBV LMP1 NFkB 61.1*, LGR2 inh 2.7, HSF1 inhib -5.8 and HSF-1 act 1.8.
Screening CCC1(C)Cc2nc3[nH]c(=S)n(-c4ccccc4)c(=O)c3cc2CO1 (configuration not stated) returned TROY signal inh -19.5, TWEAK-Fn14 inh -13.5, EBV LMP1 NFkB 5.3, LGR2 inh 0.9, HSF1 inhib -3.9 and HSF-1 act 17.9.
COc1ccc(CN(C)C[C@H]2OCCCC[C@H](C)Oc3ccc(NS(=O)(=O)c4ccc(OC)cc4)cc3C(=O)N([C@@H](C)CO)C[C@H]2C)cc1 was read as LGR2 inh -2.2.
`CC1=NN(c2cccc(C(=O)O)c2)C(=O)/C1=C\C=C/c1ccccc1` gave TROY signal inh 54.3*, TWEAK-Fn14 inh 90.7*, LGR2 inh inconclusive, HSF1 inhib 73.7 and HSF-1 act 99.9*.
Screening CC(=O)N1CCN(C(=O)c2ccc3oc(CCCc4ccccc4)nc3c2)CC1 returned TROY signal inh 3.9, TWEAK-Fn14 inh -23.1, EBV LMP1 NFkB -3.8, LGR2 inh -19.9, HSF1 inhib -2.5 and HSF-1 act -4.5.
For CN(C)c1ccc(/C=N/NC(=S)NCc2ccccc2)cc1 the results were TROY signal inh -42.9, TWEAK-Fn14 inh -8.6, EBV LMP1 NFkB 2.8, HSF1 inhib 15.6 and HSF-1 act 55.3*.
For Cc1ccccc1CN1CCN(C(=O)CC(C)C)CC1 the results were TROY signal inh 1.3, TWEAK-Fn14 inh 7.2, EBV LMP1 NFkB 10.2, LGR2 inh 1.2, HSF1 inhib -85.9* and HSF-1 act -88.4.
O=C(c1cnc2ccc3ccccc3c2c1)c1cc(F)ccc1O was read as TROY signal inh 42.0, TWEAK-Fn14 inh 64.3*, EBV LMP1 NFkB -14.0, LGR2 inh -26.8, HSF1 inhib -30.7 and HSF-1 act -26.8.
`O=C(CCl)N(c1ccccc1)c1c[nH]c2ccccc12` gave TROY signal inh 2.8, TWEAK-Fn14 inh 69.4*, EBV LMP1 NFkB inconclusive, HSF1 inhib -9.1 and HSF-1 act 5.6.
`Oc1ccc(/C=N/NC(=S)NCc2ccco2)cc1` gave TROY signal inh -26.8, TWEAK-Fn14 inh 1.6, EBV LMP1 NFkB 1.5, HSF1 inhib 10.8 and HSF-1 act 1.6.
O=[N+]([O-])c1cccc(-c2nc(-c3cccs3)c(-c3cccs3)[nH]2)c1 was read as TROY signal inh 19.4, TWEAK-Fn14 inh 57.9*, EBV LMP1 NFkB 3.3, HSF1 inhib -4.7 and HSF-1 act -1.8.
For O=C(COC(=O)c1ccccc1)NC1CCCC1 the results were TROY signal inh -13.3, TWEAK-Fn14 inh 12.4, EBV LMP1 NFkB -8.0, LGR2 inh -43.3, HSF1 inhib 7.4 and HSF-1 act 27.6.

High-throughput results (PubChem BioAssay)
